Measurements taken from PubChem BioAssay AID1531 (NMMLSC, 2009).
In all, about 290,000 compounds went through this assay and about 3,300 (1.1%) were called active. For the sample, actives were picked, then their nearest neighbours and some compounds at random. A number with no mark means an inactive call. No stated cut-off is given here; in the data, active means binding response below about 67% or above about 130%; inconclusive means no clear call, values can overlap the other calls; inactive means in between.

These compounds were tested against Mitogen-activated protein kinase kinase kinase 2 (Homo sapiens) (UniProt Q9Y2U5) (assay: modulators of MEK5 binding to wildtype MEKK2, primary screen, biochemical, multiplex bead flow cytometry, Alexa488-MEK5 (AID 1531)). Conditions: Alexa488-MEK5 binding to MEKK2 WT, at 10 µM, actives lie on both sides.

| Structure (SMILES) | binding response (% of control) |
| --- | --- |
| COc1ccc(N2CCN(C(=S)Nc3ccc(S(N)(=O)=O)cc3)CC2)cc1 | -9% (active) |
| CCn1c(-c2cc(OC)ccc2OC)csc1=Nc1c(C)n(C)n(-c2ccccc2)c1=O | 107% |
| Cc1ccccc1N(C(=O)CNC(=O)c1cccs1)C(C(=O)NC1CCCC1)c1ccncc1 (configuration not stated) | 98% |
| CCC(=O)c1ccc(OCC(=O)Nc2ccc3nc(C)sc3c2)cc1 | 87% |
| CCC1CCCCN1CCCNC(=O)c1cc2c(Cl)nc3ccccc3c2s1 (configuration not stated) | 173% (active) |
| Cn1ccnc1-c1nnn(-c2ccc(F)cc2)n1 | 97% |
| C#CCOCCOCCOCCNc1nc(N2CCN(C(=O)C([C@@H](C)CC)n3cc(C(N)COC(=O)C(F)(F)F)nn3)CC2)nc(N2CCN(C(=O)[C@H](CCCCN)n3cc(C(N)CC(C)C)nn3)CC2)n1 (some centres not stated) | 241% (active) |
| O=C(NCCN1CCOCC1)c1ccc2c(c1)N(Cc1ccc(Cl)cc1)CCS2 | 104% |
| Cc1ccc(OCc2nc3ccccc3n2C)cc1 | 103% |
| COc1ccc(C)cc1Nc1n[n+](-c2ccccc2)c(-c2cccc(Cl)c2Cl)s1 | 120% |
| Cc1c(CCOC(=O)CC23CC4CC(CC(C)(C4)C2)C3)sc[n+]1Cc1ccc([N+](=O)[O-])cc1 | 172% (active) |
| CCOc1ccc(/C=C2\SC(=S)N(NC(=O)c3ccncc3)C2=O)cc1OC | 95% |
| Cc1c(NC(=O)CSc2cccc3cccnc23)c(=O)n(-c2ccccc2)n1C | 99% |
| CN1CCN(Cc2nc3cc(NC(=O)COc4ccc([N+](=O)[O-])cc4)ccc3n2C)CC1 | 109% |
| CCn1ccnc1CN(C)C(=O)c1ccc2nc(Cc3ccc(OC)cc3)oc2c1 | 103% |
| Cc1cccc(C)c1OCC(O)CN1CCCCC1 (configuration not stated) | 94% |
| COC(=O)c1[nH]c2ccc(Br)cc2c1NC(=O)Oc1ccccc1 | 103% |
| Cc1cc(=O)[nH]c(SCc2cc(Cl)ccc2OC(F)F)n1 | 106% |
| COc1ccc(-c2nc3c(s2)CCc2onc(-c4ccc(Br)cc4)c2-3)cc1 | 95% |
| COc1cc(Br)c(-c2sc(Nc3ccccc3)n[n+]2-c2ccccc2)cc1OC | 152% (active) |
| COc1cccc(NC(=O)NCc2ccc(F)cc2)c1 | 98% |
| CCCOc1ccc(C(=O)C(CCC(CNCC)C(=O)c2ccc(OCCC)cc2)CNCC)cc1 (configuration not stated) | 188% (active) |
| CCc1ccccc1NC(=O)c1ccc2snnc2c1 | 100% |
| CCCC1=Nc2cc(C(=O)NCc3ccco3)ccc2Sc2ccccc21 | 98% |

| Structure (SMILES) | binding response (% of control) |
| --- | --- |
| CCN(CC)CCOc1ccc2c(c1)C(=NNC(=O)c1ccccn1)c1cc(OCCN(CC)CC)ccc1-2 | 191% (active) |
| CCOC(=O)C(Cc1ccc(N)cc1)N1C(=O)c2ccccc2C1=O (configuration not stated) | 106% |
| CCCC/S(C)=N/S(=O)(=O)c1ccc(C)cc1 (configuration not stated) | 102% |
| S=C(NCc1ccc(Cl)cc1)NC12CC3CC(CC(C3)C1)C2 | 160% (active) |
| COc1ccc(CNC(=O)C2CCN(S(C)(=O)=O)CC2)cc1 | 42% [inhibitor] (active) |
| Cc1cccc(N2CCN(C(=O)COCc3cc(-c4ccc5c(c4)OCO5)on3)CC2)c1C | 100% |
| CC1(C)S[C@@H]2[C@H](NC(=O)COc3ccccc3)C(=O)N2C1C(=O)OCc1ccccc1 (some centres not stated) | 93% |
| COc1cccc(NC(=O)N2C3CCCC2CC(NC(C)=O)C3)c1 (configuration not stated) | 109% |
| CCC(C)Sc1nc2c(c(=O)[nH]c(=O)n2C)n1CC(O)COc1cccc2ccccc12 (configuration not stated) | 107% |
| CN1C(=O)/C(=C/c2ccc(C(=O)NC3CCCC3)cc2)Oc2ccccc21 | 99% |
| COc1ccc(-c2[nH]ncc2CN(C)Cc2cc(C)[nH]n2)c(F)c1 | 83% |
| COc1ccc(CCOC(=O)CNC(=O)c2ccc(Cl)cc2Cl)cc1 | 86% |
| Oc1ccc(-n2nnnc2SCc2c(F)cccc2Cl)cc1 | 98% |
| COc1ccccc1CNS(=O)(=O)c1c(C)[nH]c(C)c1C(=O)N1CCCCC1 | 101% |
| C#CCOCCOCCOCCNc1nc(N2CCN(C(=O)[C@H](CCC(=O)O)n3cc(C(N)CO)nn3)CC2)nc(N2CCN(C(=O)[C@H](Cc3ccc(O)cc3)n3cc(C(N)[C@H](C)CC)nn3)CC2)n1 (some centres not stated) | 108% |
| CC(C)(C)C(=O)c1cnc(Nc2ccccc2)s1 | 100% |
| COc1ccc(C(=O)NC(=S)N2CCNC(=O)C2CC(=O)OC(C)C)cc1 (configuration not stated) | 107% |
| COc1ccc(C2CC(c3cccs3)=NN2c2ccccc2)cc1 (configuration not stated) | 81% |
| COc1ccccc1/C=N/Nc1nc(C)c(C(C)=O)s1 | 95% |
| O=C(CSc1nc(Nc2ccccc2)nc(N2CCOCC2)n1)Nc1cc(Cl)ccc1O | 99% |
| CCC1=Nc2cc(C(=O)NCCCN3CCOCC3)ccc2Sc2ccc(Br)cc21 | 108% |
| COc1ccccc1C(C)NC(=O)Cc1ccsc1 (configuration not stated) | 104% |
| COc1cccc(OCCCN2CCCCCC2)c1 | 102% |
